High-throughput results (PubChem)
Most compounds without a hit are left out; they make up all but 6.7% or so of the library.
Pf Dd2 growth: P. falciparum Dd2 growth inhibition | SYBR Green, 72 h; hits give low values | AID 1159554 | activity change, % at 10 µM | 94,000 tested, 2.3% active; in the data active = activity change below about -80%; inconclusive = no clear call, values can overlap the other calls
C diff growth: C. difficile growth inhibition; Clostridium difficile clinical isolate growth, OD600, 24 h; hits give low values; growth activity, negative = inhibition, % at 16 µg/mL (by protocol); 86,000 tested, 0.25% active;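 active = mean growth activity at or below -80% and every replicate also at or below -80%; inconclusive = mean at or below -80% but some replicate above -80%; inactive = mean growth activity above -80%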
T cruzi growth-1: blocks T. cruzi growth in NIH3T3 culture; T. cruzi beta-gal in NIH3T3, GalScreen luminescence, 90 h; inhibition, % at 8.34 µM; 77,000 tested, 5.9% active; AID 624255;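 active = mean inhibition above about 93%, with at least 55% of replicates each passing it, limit read from the data, passing the limit was not always enough; inconclusive = only one of those two conditions holds; inactive = neither condition holds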
T cruzi growth-2: blocks T. cruzi growth in NIH3T3 host cells; shares compounds with T cruzi growth-1; T. cruzi beta-gal in NIH3T3, GalScreen luminescence, 90 h; inhibition, % at 8.35 µM; 5,600 tested, 72% active;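 active = mean replicate inhibition above about 95% and at least 55% of replicates individually reaching it, limit read from the data; inconclusive = only one of the two criteria is met; inactive = neither criterion is met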
T cruzi growth-3: blocks T. cruzi growth in NIH3T3 host cells. inhibition, % at 2.09 µM. 5,600 tested, 21% active. AID 651740. T. cruzi beta-gal in NIH3T3, GalScreen luminescence, 90 h. shares compounds with T cruzi growth-1;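 active = mean inhibition above about 95%, with at least 55% of replicates also reaching it, limit read from the data; inconclusive = meets just one of the two conditions; inactive = meets neither condition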
3T3 cytotox: kills mouse NIH/3T3 fibroblasts; shares compounds with T cruzi growth-1; NIH/3T3 viability, CellTiter-Glo ATP luminescence, 90 h; cytotoxicity (signal decrease), % at 8.35 µM; 5,600 tested, 14% active; AID 651742;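 active = mean signal decrease across replicates above about 35% based on untreated-well scatter, with enough replicates individually passing, limit read from the data; inconclusive = no rule stated though some were filed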
3T3 cytotox 2: kills mouse NIH/3T3 fibroblasts; 5,600 tested, 56% active; shares compounds with T cruzi growth-1; NIH/3T3 viability, CellTiter-Glo ATP luminescence, 90 h; inhibition, % at 24.9 µM; AID 651744;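 active = mean loss of cell viability signal at or above a set limit, and enough replicates individually reaching it; inconclusive = meets only the mean limit or only the replicate share; inactive = meets neither condition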
Large screens that a line does not name were inactive (follow-up assays come after a bar, where shown).

CO[C@H]1CN(C)C(=O)c2cc(NC(=O)NC3CCCC3)ccc2OC[C@@H](C)N(CC2CC2)C[C@H]1C	none (no result: T cruzi growth-1)
COCC(=O)N1CC[C@@H]2[C@H](CO)Nc3ccc(C#Cc4cccc(F)c4)cc3[C@@H]21	none
COC(=O)[C@]1(CCS(=O)(=O)c2ccccc2)N=C(c2ccc(OCCCO)cc2)O[C@@H]1c1ccccc1CN=[N+]=[N-]	none (no result: Pf Dd2 growth, T cruzi growth-1)
COc1ccc(NC(=O)N(C)C[C@@H]2Oc3c(NS(=O)(=O)c4cn(C)cn4)cccc3C(=O)N([C@@H](C)CO)C[C@@H]2C)cc1	none
O=C(NCC[C@H]1CC[C@H](NC(=O)c2ccccc2F)[C@@H](CO)O1)c1ccc2c(c1)OCO2	none (no result: C diff growth)
CC(C)NC(=O)N(C)C[C@H]1OCCCC[C@@H](C)Oc2ccc(NC(=O)c3ccncc3)cc2C(=O)N([C@H](C)CO)C[C@@H]1C	T cruzi growth-1 96 | T cruzi growth-2 inactive | T cruzi growth-3 inactive | 3T3 cytotox inactive | 3T3 cytotox 2 inactive
CN(C)C(=O)c1cccc(-c2ccc([C@H]3[C@@H](C#N)N(C(=O)C4CCCCC4)[C@H]3CO)cc2)c1	none
OC[C@H]1[C@@H](c2ccc(-c3ccc(F)cc3)cc2)[C@H]2CN(CCC(F)(F)F)CCCCN21	T cruzi growth-1 101.6 | T cruzi growth-2 103.5 | T cruzi growth-3 inactive | 3T3 cytotox 56.5 | 3T3 cytotox 2 105.1
C[C@H]1CCCCO[C@@H](CN(C)S(=O)(=O)c2ccc(F)cc2)[C@@H](C)CN([C@@H](C)CO)C(=O)c2cc(NC(=O)Nc3cccc4ccccc34)ccc2O1	none (no result: T cruzi growth-1)
COc1ccccc1-c1ccc([C@@H]2[C@@H](C#N)N(C(=O)C3CC3)[C@@H]2CO)cc1	T cruzi growth-1 104 | T cruzi growth-2 inactive | T cruzi growth-3 inactive | 3T3 cytotox inactive | 3T3 cytotox 2 inactive
C[C@@H]1CN([C@H](C)CO)C(=O)c2cccc(N(C)C)c2O[C@@H]1CN(C)Cc1ccc(C(=O)Nc2ccccc2N)cc1	none
C[C@@H]1CN([C@@H](C)CO)C(=O)c2cc(NS(=O)(=O)c3ccccc3)ccc2O[C@@H]1CN(C)S(=O)(=O)c1ccc(F)cc1	none (no result: C diff growth)
CCS(=O)(=O)N1CCCCN2[C@H](CO)[C@H](c3ccc(-c4ccc(C#N)cc4)cc3)[C@H]2C1	T cruzi growth-1 114 | T cruzi growth-2 96 | T cruzi growth-3 inactive | 3T3 cytotox inactive | 3T3 cytotox 2 52
COc1ccc2c3c(n(C)c2c1)[C@H](CO)N(Cc1cc(F)ccc1F)CC31CCN(C(C)=O)CC1	none (no result: T cruzi growth-1)
Cc1ccc(-c2cnc3c(c2)C(=O)N([C@H](C)CO)C[C@@H](C)[C@H](CN(C)Cc2ccccc2F)O3)cc1	none
O=C(C[C@@H]1CC[C@@H]2[C@H](COC[C@@H](O)CN2S(=O)(=O)c2ccc(F)cc2)O1)NCc1ccc(Cl)c(Cl)c1	none
COCC#Cc1cnc2c(c1)C(=O)N([C@@H](C)CO)C[C@H](C)[C@H](CN(C)C(=O)c1cnccn1)O2	none
C[C@@H]1CN([C@H](C)CO)C(=O)c2cc(NS(=O)(=O)c3ccc(Cl)cc3)ccc2O[C@@H]1CN(C)S(=O)(=O)c1ccc(F)cc1	none
COc1cccc(S(=O)(=O)N[C@H]2CC[C@@H](CCNC(=O)Cc3ccncc3)O[C@H]2CO)c1	T cruzi growth-1 106 | T cruzi growth-2 inactive | T cruzi growth-3 inactive | 3T3 cytotox inactive | 3T3 cytotox 2 inactive
C[C@H]1CN([C@@H](C)CO)C(=O)c2ccccc2-c2ccccc2CO[C@H]1CN(C)S(=O)(=O)c1ccc(F)cc1	none (no result: C diff growth)
C[C@@H]1CCCCO[C@H](CN(C)Cc2ccc(C(F)(F)F)cc2)[C@H](C)CN([C@@H](C)CO)C(=O)c2cc(NC(=O)c3ccncc3)ccc2O1	none
COc1ccccc1C#Cc1ccc2c(c1)O[C@H](CN(C)Cc1ccncc1)[C@H](C)CN([C@H](C)CO)S2(=O)=O	T cruzi growth-1 112 | T cruzi growth-2 104 | T cruzi growth-3 inactive | 3T3 cytotox inactive | 3T3 cytotox 2 inactive
COc1ccc(CN(C)C[C@H]2Oc3ccc(NS(=O)(=O)c4cccs4)cc3C(=O)N([C@H](C)CO)C[C@@H]2C)cc1	none
COc1ccc(NC(=O)Nc2ccc3c(c2)C(=O)N([C@@H](C)CO)C[C@@H](C)[C@@H](CN(C)S(=O)(=O)c2ccc(F)cc2)OCCCC[C@@H](C)O3)cc1	none
